The record followed here is the supplement of paper PMC7156485.

“And” between values parts separate entries of the source, which are not always exact repeats. Identical values can stand only once.
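Also: TDF is a line of transformed human dermal fibroblasts of mesenchymal origin.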

In this assay the test system is TDF. Kind of assay: H1.0 immunofluorescence intensity relative to DMSO (% of DMSO); higher = stronger H1.0 induction, active = 120 or more. The note with it: concentration: 10 µM; 24 h. The method in brief: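 In 384-well plates holding 800 HCC1569 or TDF cells per well in RPMI with 10% FBS, compounds were tested at 10 µM for 24 h at 37 °C in triplicate. Fixation used 3.7% formaldehyde. Staining used a rabbit anti-H1.0 antibody with an AlexaFluor 647 secondary, plus DAPI. Each value, H1.0 nuclear intensity or cell number, is a median of replicates shown as percent of the plate control, and HCC1569 values were smoothed for positional effects.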
`CCN(CC)CCNC(=O)c1ccc(N)cc1.Cl` [Procainamide.HCl]: the H1.0 immunofluorescence intensity is 91.2 (inactive).

In the case of `Cc1cccc(Nc2cc(Cl)nc(SCC(=O)O)n2)c1C`, the H1.0 immunofluorescence intensity is 91.8 (inactive). The figure for `Cc1cc2c(OCC(CNC(C)(C)C)OC(=O)c3ccccc3)cccc2[nH]1` (stereo not given) [Bopindolol] is 99 (inactive); for `COC(=O)c1ccc2c(c1)nc(NC(=O)c1ccccc1)n2CCCc1ccccc1` it is 94.6 (inactive). With `COc1ccc(-c2cc(C(O)C3CCCCN3)c3ccccc3n2)cc1.Cl.Cl` (stereo not given) the figure was 169 (active); with `O=C1c2cccc(O)c2C(=O)c2c(O)cc(CO)cc21` [Aloe-emodine], 97.3 (inactive).

Regarding `O=C1CCN(c2ccccc2)N1` [Phenidone], the H1.0 immunofluorescence intensity was 92.2 (inactive). The figure for `Cl.N=c1c[n+](N2CCOCC2)[n-]o1` [3-Morpholinosydnonimine hydrochloride] is 94.1 (inactive).

Regarding `CCCCCC=CC=CC(O)CCCCCCCC(=O)O` (stereo not given), the H1.0 immunofluorescence intensity is 100 (inactive). The figure for `CCN(CC)CC(=O)Nc1c(C)cccc1C.Cl.O` [Lidocaine.HCl.H2O] is 89.5 (inactive).

`Cc1ccc(OCC(O)C(C)NC(C)C)c2c1CCC2.Cl` (stereo not given) [ICI 118,551 hydrochloride]: the H1.0 immunofluorescence intensity is 96.9 (inactive). Take `CN(C)c1ccnc2sc3c(=O)n(N4CCCCCC4)cnc3c12`: the H1.0 immunofluorescence intensity is 91 (inactive). For `CCCCCC(O)C=CC=CCCCCCCCCCC(=O)O` (stereo not given), the H1.0 immunofluorescence intensity was 95.7 (inactive). With `CCC=CCC=CCC=CCCCCCCCCCC(=O)O` [Eicosatrienoic acid] the figure was 100 (inactive); with `COc1cc2ncnc(Sc3nnc(C)s3)c2cc1OC`, 108 (inactive); with `COc1c2occc2cc2ccc(=O)oc12` [Xanthotoxin], 106 (inactive). As to `Cc1cc(C(C)(C)C)c(O)c(C(C)(C)C)c1`, the H1.0 immunofluorescence intensity was 90.4 (inactive).

As for `COC(=O)C(=C1OC(=O)C(c2ccccc2)=C1O)c1ccccc1` [Vulpinic acid], the H1.0 immunofluorescence intensity is 89.4 (inactive). The figure for `CCn1cc(C(=O)O)c(=O)c2cc(F)c(N3CCNCC3)cc21` [Norfloxacin] is 105 (inactive); for `Br.CN1CCc2c(cc(O)c(O)c2Cl)C(c2cccc(Cl)c2)C1` (stereo not given) it is 91.9 (inactive); for `Cc1cc(Nc2nc(NC(C)c3ccc(F)cc3)c(C#N)cc2F)n[nH]1` (stereo not given) it is 167 (active). With `CC(C)C1NC(=O)C(CCCCN)NC(=O)C(Cc2c[nH]c3ccccc23)NC(=O)C(Cc2ccc(O)cc2)NC(=O)C(C)N(C)C(=O)C(Cc2ccccc2)NC1=O` (stereo not given) [Seglitide] the figure was 102 (inactive); with `Cn1ccc(NC(=O)c2cc(Oc3ccc(C(=O)N4CCC4)c(F)c3)c3c(c2)OC(C)(C)C3)n1`, 102 (inactive); with `CCN(CC)CCNC(=O)c1ccc(NC(C)=O)cc1.Cl` [N-Acetylprocainamide hydrochloride], 105 (inactive). The figure for `O=C(O)c1cccnc1Nc1cccc(C(F)(F)F)c1` [Niflumic acid] is 97.7 (inactive); for `COC(=O)c1ccc(O)c2[nH]c3c(C=O)c(O)cc(=O)c-3nc12` [Lomofungin] it is 94.3 (inactive); for `CCC1Cc2cc(O)ccc2C2=C1c1ccc(O)cc1CC2CC` [(R,R)-cis-Diethyl tetrahydro-2,8-chrysenediol] it is 87.9 (inactive). Regarding `CC1(C)CCCC(C)(C2CCC3(C)C2C(O)CC2C4(C)CCC(O)C(C)(C)C4C(O)CC23C)O1` (stereo not given) [Panaxatriol], the H1.0 immunofluorescence intensity is 94.8 (inactive). With `COc1ccc2cc1Oc1ccc(cc1)CC1c3cc(c(OC)cc3CCN1C)Oc1c(OC)c(OC)cc3c1C(C2)N(C)CC3` (stereo not given) [Isotetrandrine] the figure was 111 (inactive).

With `Cc1coc2c1C(=O)C(=O)c1c-2ccc2c1CCCC2(C)C` [Tanshinone IIA], the H1.0 immunofluorescence intensity was 113 (inactive). Take `Cc1ccc(S(=O)(=O)C=CC#N)cc1`: the H1.0 immunofluorescence intensity is 98.9 (inactive) and 92.5 (inactive). The figure for `CCCCCCCCCCCC=CCC=CCCCC(=O)O` [5(Z), 8(Z)-Eicosadienoic acid] is 99.9 (inactive).

For `CSc1ccc2c(c1)N(CCC1CCCCN1C)c1ccccc1S2.Cl` (stereo not given) [Thioridazine hydrochloride], the H1.0 immunofluorescence intensity is 110 (inactive). With `O=C(O)c1ccc(SC2=NS(=O)(=O)c3ccccc32)cc1` [4-((1,1-dioxidobenzo[d]isothiazol-3-yl)thio)benzoic acid] the figure was 93.5 (inactive); with `O=C(O)C=Cc1cnc[nH]1` [4-Imidazoleacrylic acid], 97.2 (inactive). With `CN1C2CCC1CC(OC(=O)c1c[nH]c3ccccc13)C2.Cl` (stereo not given) [3-Tropanyl-indole-3-carboxylate hydrochloride] the figure was 93.4 (inactive); with `O=c1cc(O)cc(C=Cc2ccc(O)c(O)c2)o1` [Hispidin], 97 (inactive); with `C=CC(=O)Nc1cc2c(Nc3ccc(F)c(Cl)c3)ncnc2cc1OCCCN1CCOCC1.Cl.Cl` [Canertinib], 108 (inactive).

As to `Cl.O.O.c1ccc2c(c1)CN1CCCC1=N2` [Desoxypeganine], the H1.0 immunofluorescence intensity is 89.6 (inactive).

Regarding `CCCCCCCCCCCCCC=CC(O)C(CO)N(C)C` (stereo not given) [N,N-Dimethylsphingosine], the H1.0 immunofluorescence intensity was 101 (inactive).
